# Results as given in PubChem BioAssay (EPA / NIEHS).
# Activity calls are given as the source filed them. The calls were made as follows: active = hit-call score of the fitted dose curve at least 0.9, where 1 is the maximum; inactive = score below 0.9.
# How the values were obtained:
# [1] = read-out: Tissue Factor, F3 (gene 2152); test: BSK_CASM3C_TissueFactor: BioMAP Diversity Plus: CASM3C Assay for Tissue Factor Biomarker Activity (AID 2283052); settings: primary human coronary artery smooth muscle cells; actives raise or lower the signal;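 also: cell surface tissue factor protein level read by ELISA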
# [2] = read-out: Interferon-gamma inducible Protein 10 (IP10), CXCL10 (gene 3627); test: BSK_hDFCGF_IP10: BioMAP Diversity Plus: hDFCGF Assay for Interferon-gamma inducible Protein 10 (IP10) Biomarker Activity (AID 2283053); settings: primary human foreskin fibroblasts; actives raise or lower the signal
# In short: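 ELISA read-out of IP-10 (CXCL10) from primary human skin fibroblasts, 24 h after compound addition. Gain or loss of signal versus DMSO baseline, bidirectional curve fitting.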
# [3] = read-out: Urokinase-type plasminogen activator receptor (uPAR), PLAUR (gene 5329); test: BSK_CASM3C_uPAR: BioMAP Diversity Plus: CASM3C Assay for Urokinase-type plasminogen activator receptor (uPAR) Biomarker Activity (AID 2283054); settings: primary human coronary artery smooth muscle cells; actives raise or lower the signal;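 also: cell-surface uPAR protein level quantified by ELISA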
# [4] = read-out: Vascular cell adhesion molecule 1 (VCAM1), VCAM1 (gene 7412); test: BSK_CASM3C_VCAM1: BioMAP Diversity Plus: CASM3C Assay for Vascular cell adhesion molecule 1 (VCAM1) Biomarker Activity (AID 2283055); settings: primary human coronary artery smooth muscle cells; actives raise or lower the signal;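 also: VCAM-1 protein level quantified by ELISA on the cells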
# [5] = read-out: Collagen III, COL3A1 (gene 1281); test: BSK_hDFCGF_CollagenIII: BioMAP Diversity Plus: hDFCGF Assay for Collagen III Biomarker Activity (AID 2283056); settings: primary human foreskin fibroblasts; actives raise or lower the signal
# In short: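 ELISA readout of Collagen III in human dermal (foreskin) fibroblasts, taken 24 h post-treatment. Gain or loss relative to DMSO vehicle fitted in both directions.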
# [6] = read-out: Epidermal growth factor receptor (EGFR), EGFR (gene 1956); test: BSK_hDFCGF_EGFR: BioMAP Diversity Plus: hDFCGF Assay for Epidermal growth factor receptor (EGFR) Biomarker Activity (AID 2283057); settings: primary human foreskin fibroblasts; actives raise or lower the signal
# In short: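 ELISA readout of EGFR on human dermal fibroblasts (primary foreskin cells), 24 h post-dosing; bidirectional curve fit vs DMSO baseline, gain or loss of signal scored.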
# [7] = read-out: Interleukin-8 (IL8), CXCL8 (gene 3576); test: BSK_hDFCGF_IL8: BioMAP Diversity Plus: hDFCGF Assay for Interleukin-8 (IL8) Biomarker Activity (AID 2283058); settings: primary human foreskin fibroblasts; actives raise or lower the signal
# In short: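 IL-8 levels read by ELISA at 24 hours after dosing human skin fibroblast cultures. Parallel SRB staining assessed overt cytotoxicity, and gain or loss of signal was fitted against DMSO control.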
# [8] = BSK_hDFCGF_Proliferation: Cell Proliferation Assessment in the BioMAP Diversity Plus: hDFCGF Assay (AID 2283059); settings: primary human foreskin fibroblasts;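 also: curves fitted for both rise and fall of signal versus DMSO baseline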
# In short: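 Steps: dose primary human dermal fibroblasts (foreskin); […] fix in 10% TCA; stain with 0.1% SRB; read 560 nm; fit gain or loss of signal against DMSO.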
# [9] = read-out: Macrophage colony-stimulating factor (MCSF), CSF1 (gene 1435); test: BSK_hDFCGF_MCSF: BioMAP Diversity Plus: hDFCGF Assay for Macrophage colony-stimulating factor (MCSF) Biomarker Activity (AID 2283060); settings: primary human foreskin fibroblasts; actives raise or lower the signal
# In short: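 M-CSF levels read by ELISA at 24 h post-dosing in human skin fibroblasts. Parallel cultures stained with SRB assessed cytotoxicity at the same time point; response fitted in both directions against the DMSO baseline.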
# [10] = BSK_hDFCGF_SRB: Viability Assessment in the BioMAP Diversity Plus: hDFCGF Assay (AID 2283061); settings: primary human foreskin fibroblasts;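 also: cells exposed to compound for 24 h before the read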
# In short: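 Viability was read as total protein: after 10% TCA fixation, wells were stained with 0.1% sulforhodamine B and read at 560 nm. Primary human foreskin fibroblasts were dosed for 24 h, with bidirectional fitting versus DMSO.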
# [11] = read-out: Monokine induced gamma interferon (MIG), CXCL9 (gene 4283); test: BSK_hDFCGF_MIG: BioMAP Diversity Plus: hDFCGF Assay for Monokine induced gamma interferon (MIG) Biomarker Activity (AID 2283063); settings: primary human foreskin fibroblasts; actives raise or lower the signal
# In short: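 Human primary foreskin fibroblasts in the hDFCGF system, exposed to test chemical for 24 h; MIG measured by ELISA. Bidirectional curve fitting against DMSO negative control as activity baseline.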
# [12] = read-out: Matrix Metallopeptidase 1 (MMP1), MMP1 (gene 4312); test: BSK_hDFCGF_MMP1: BioMAP Diversity Plus: hDFCGF Assay for Matrix Metallopeptidase 1 (MMP1) Biomarker Activity (AID 2283064); settings: primary human foreskin fibroblasts; actives raise or lower the signal
# In short: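 MMP1 levels quantified by ELISA 24 h after dosing human dermal fibroblast cultures, with parallel SRB total-protein staining for overt cytotoxicity. Data fitted in both directions against DMSO baseline.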
# [13] = read-out: Vascular cell adhesion molecule 1 (VCAM1), VCAM1 (gene 7412); test: BSK_hDFCGF_VCAM1: BioMAP Diversity Plus: hDFCGF Assay for Vascular cell adhesion molecule 1 (VCAM1) Biomarker Activity (AID 2283065); settings: primary human foreskin fibroblasts; actives raise or lower the signal;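 as to AC50: VCAM-1 protein level quantified by ELISA after 24 h chemical exposure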
# In short: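 ELISA readout of VCAM-1 on human dermal fibroblast primary cultures, 24 h after chemical exposure. Gain or loss of signal fitted in both directions against DMSO baseline.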
# [14] = read-out: Plasminogen activator inhibitor-1 (PAI1), SERPINE1 (gene 5054); test: BSK_hDFCGF_PAI1: BioMAP Diversity Plus: hDFCGF Assay for Plasminogen activator inhibitor-1 (PAI1) Biomarker Activity (AID 2283066); settings: primary human foreskin fibroblasts; actives raise or lower the signal
# In short: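 ELISA readout of PAI-1 from primary human skin fibroblast cultures, 24 h after compound addition. Gain or loss of signal was fitted bidirectionally against DMSO baseline.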
# [15] = read-out: Intercellular Adhesion Molecule 1 (ICAM1), ICAM1 (gene 3383); test: BSK_KF3CT_ICAM1: BioMAP Diversity Plus: KF3CT Assay for Intercellular Adhesion Molecule 1 (ICAM1) Biomarker Activity (AID 2283067); settings: primary human keratinocytes with fibroblasts; actives raise or lower the signal
# In short: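 Cell-surface ICAM-1 was measured by ELISA 24 h after dosing primary human skin keratinocytes co-cultured with fibroblasts. Parallel SRB staining tracked overt cytotoxicity. Gain or loss of signal was fitted relative to DMSO.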
# [16] = read-out: Interferon-gamma inducible Protein 10 (IP10), CXCL10 (gene 3627); test: BSK_KF3CT_IP10: BioMAP Diversity Plus: KF3CT Assay for Interferon-gamma inducible Protein 10 (IP10) Biomarker Activity (AID 2283068); settings: primary human keratinocytes with fibroblasts; actives raise or lower the signal
# In short: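 KF3CT co-culture (keratinocytes + foreskin fibroblasts), 24 h compound, IP-10 by ELISA; bidirectional fit vs DMSO baseline.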
# [17] = BSK_KF3CT_SRB: Viability Assessment in the BioMAP Diversity Plus: KF3CT Assay (AID 2283069); settings: primary human keratinocytes with fibroblasts;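 also: total protein by sulforhodamine B staining as a cytotoxicity measure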
# In short: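 Cytotoxicity was gauged by SRB staining (0.1% SRB, 10% TCA fixation, 560 nm) of parallel cultures at 24 h. The cells were primary human skin keratinocytes co-cultured with fibroblasts, and activity was fitted in both directions against DMSO.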
# [18] = read-out: Interleukin-1 alpha (IL1a), IL1A (gene 3552); test: BSK_KF3CT_IL1a: BioMAP Diversity Plus: KF3CT Assay for Interleukin-1 alpha (IL1a) Biomarker Activity (AID 2283070); settings: primary human keratinocytes with fibroblasts; actives raise or lower the signal
# In short: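 IL-1a was detected by ELISA 24 h after chemical treatment of a co-culture of human skin keratinocytes and foreskin fibroblasts. Gain or loss of signal was fitted against the DMSO baseline.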
# [19] = read-out: TIMP metallopeptidase inhibitor 2 (TIMP2), TIMP2 (gene 7077); test: BSK_KF3CT_TIMP2: BioMAP Diversity Plus: KF3CT Assay for TIMP metallopeptidase inhibitor 2 (TIMP2) Biomarker Activity (AID 2283071); settings: primary human keratinocytes with fibroblasts; actives raise or lower the signal
# In short: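 ELISA readout of TIMP-2 in keratinocyte plus foreskin fibroblast co-cultures (human skin primary cells), 24 h post-dose. Gain or loss of signal fitted relative to DMSO.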
compound,measurement,setting,value
O=Cc1ccccc1C=O,outcome,[1],inactive
same,outcome,[2],inactive
same,outcome,[3],inactive
same,outcome,[4],inactive
same,outcome,[5],inactive
same,outcome,[6],inactive
same,outcome,[7],inactive
same,outcome,[8],inactive
same,outcome,[9],inactive
same,outcome,[10],inactive
same,outcome,[11],inactive
same,outcome,[12],inactive
same,outcome,[13],inactive
same,outcome,[14],inactive
same,outcome,[15],inactive
same,outcome,[16],inactive
same,outcome,[17],inactive
same,outcome,[18],inactive
same,outcome,[19],inactive
CCOCCOCCO,outcome,[1],inactive
same,outcome,[2],inactive
same,outcome,[3],inactive
same,outcome,[4],inactive
same,outcome,[5],inactive
same,outcome,[6],inactive
same,outcome,[7],inactive
same,outcome,[8],inactive
same,outcome,[9],inactive
same,outcome,[10],inactive
same,outcome,[11],inactive
same,outcome,[12],inactive
same,outcome,[13],inactive
same,outcome,[14],inactive
same,outcome,[15],inactive
same,outcome,[16],inactive
same,outcome,[17],inactive
same,outcome,[18],inactive
same,outcome,[19],inactive
CC(=O)O,outcome,[1],inactive
same,outcome,[2],inactive
same,outcome,[3],inactive
same,outcome,[4],inactive
same,outcome,[5],inactive
same,outcome,[6],inactive
same,outcome,[7],inactive
same,AC50,[8],31.2 µM (active)
same,outcome,[9],inactive
same,outcome,[10],inactive
same,outcome,[11],inactive
same,outcome,[12],inactive
same,outcome,[13],inactive
same,outcome,[14],inactive
same,outcome,[15],inactive
same,outcome,[16],inactive
same,outcome,[17],inactive
same,outcome,[18],inactive
same,outcome,[19],inactive
CCCCOC(=O)CCCCC(=O)OCCCC,outcome,[1],inactive
same,outcome,[2],inactive
same,outcome,[3],inactive
same,outcome,[4],inactive
same,outcome,[5],inactive
same,outcome,[6],inactive
same,outcome,[7],inactive
same,outcome,[8],inactive
same,outcome,[9],inactive
same,outcome,[10],inactive
same,outcome,[11],inactive
same,outcome,[12],inactive
same,outcome,[13],inactive
same,outcome,[14],inactive
same,outcome,[15],inactive
same,outcome,[16],inactive
same,outcome,[17],inactive
same,outcome,[18],inactive
same,outcome,[19],inactive
O=C(NS(=O)(=O)/C=C/c1cccs1)c1ccc(F)cc1Br,AC50,[1],0.061 µM (active)
same,AC50,[2],30.9 µM (active)
same,outcome,[3],inactive
same,outcome,[4],inactive
same,outcome,[5],inactive
same,outcome,[6],inactive
same,outcome,[7],inactive
same,AC50,[8],6.17 µM (active)
same,outcome,[9],inactive
same,outcome,[10],inactive
same,outcome,[11],inactive
same,outcome,[12],inactive
same,outcome,[13],inactive
same,outcome,[14],inactive
same,outcome,[15],inactive
same,outcome,[16],inactive
same,outcome,[17],inactive
same,AC50,[18],2.09 µM (active)
same,outcome,[19],inactive
CS(=O)(=O)c1ccc([C@@H](C[C@H]2CCC(=O)C2)C(=O)Nc2cnccn2)cc1Cl,outcome,[1],inactive
same,outcome,[2],inactive
same,outcome,[3],inactive
same,outcome,[4],inactive
same,outcome,[5],inactive
same,outcome,[6],inactive
same,outcome,[7],inactive
same,outcome,[8],inactive
same,outcome,[9],inactive
same,outcome,[10],inactive
same,outcome,[11],inactive
same,outcome,[12],inactive
same,outcome,[13],inactive
same,outcome,[14],inactive
same,outcome,[15],inactive
same,outcome,[16],inactive
same,outcome,[17],inactive
same,outcome,[18],inactive
same,outcome,[19],inactive
CN(C)CCCN1c2ccccc2Sc2ccc(Cl)cc21,outcome,[1],inactive
same,AC50,[2],26.1 µM (active)
same,AC50,[3],20 µM (active)
same,outcome,[4],inactive
same,AC50,[7],31.4 µM (active)
same,AC50,[8],16.6 µM (active)
same,AC50,[9],22.1 µM (active)
same,AC50,[10],31.9 µM (active)
same,AC50,[11],31.1 µM (active)
same,AC50,[12],31.5 µM (active)
same,AC50,[13],24.7 µM (active)
same,AC50,[14],31.9 µM (active)
same,AC50,[15],35.4 µM (active)
same,AC50,[16],30.8 µM (active)
same,AC50,[17],31.6 µM (active)
same,AC50,[18],31 µM (active)
same,outcome,[19],inactive
